D1 PAM = potentiators of human D1 dopamine receptor; P21728; HEK293 TREx D1 cells, calcium flux, dopamine EC20 potentiation; potentiation, % at 10 µM; 360,000 compounds, 0.036% hits; AID 504651; in the data active means potentiation above about 30%; further: 0% is about no effect
D1 antagonist = human D1 dopamine receptor antagonism; P21728; HEK293 TREx D1 cells, calcium flux, dopamine EC80; active compounds read low; activity change, negative = inhibition, % at 10 µM; 360,000 compounds, 3.2% hits; in the data active means activity change below about -30%; further: on the % scale 0 is the no-effect control and ±100 the full control effect
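HEK293 T-REx cells expressing inducible, force-coupled D1 receptor; no-wash Ca dye, 30–90 min RT. Cmpd → 180 s read at 1 Hz → EC80 DA → 180 s read.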
DRD3 antagonist = antagonists of human D3 dopamine receptor | D3R cells, DiscoveRx beta-arrestin luminescence, antagonist mode; active compounds read low | max response, negative = inhibition, % | 360,000 compounds, 2.5% hits; in the data active means max response below about -50%; inconclusive means no clear call, values can overlap the other calls; further: on the % scale 0 is the no-effect control and ±100 the full control effect
Target sequence (P35462 whole entry, looked up): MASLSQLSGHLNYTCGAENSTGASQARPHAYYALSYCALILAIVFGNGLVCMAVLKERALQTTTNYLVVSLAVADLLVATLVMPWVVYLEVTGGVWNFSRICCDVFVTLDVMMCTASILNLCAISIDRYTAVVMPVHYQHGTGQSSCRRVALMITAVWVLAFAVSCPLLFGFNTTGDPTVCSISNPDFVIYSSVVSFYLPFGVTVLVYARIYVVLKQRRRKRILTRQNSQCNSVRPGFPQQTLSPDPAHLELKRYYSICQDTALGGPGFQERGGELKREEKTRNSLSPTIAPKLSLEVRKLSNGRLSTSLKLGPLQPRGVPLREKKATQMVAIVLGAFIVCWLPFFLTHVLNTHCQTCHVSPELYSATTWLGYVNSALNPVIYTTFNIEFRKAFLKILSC
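Cells plated overnight at 1500 cells/well, then exposed to library compounds with dopamine controls for 90 minutes at 37 degrees C. DiscoveRx reagent added for 30–60 minutes at room temperature; luminescence read, quantitative HTS format.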
BCR signal inh = blocks chronic active B-cell receptor signaling; AID 493014; 340,000 compounds, 0.05% hits; ABC-DLBCL IkBa-CBG/CBR reporter, luminescence ratio, 4 h; Potency, µM (titrated, usually from 46.1 µM), for the others: at the highest dose activity change, negative = inhibition, usual class: inhibitors; active means well fitted inhibition curve with a large enough effect in the signal ratio, with a control signal flat, not every such curve was filed as active; inconclusive means small, poorly fitted or top-dose-only effect, or effect the other way, or a change in a side signal; the % refers to the signal ratio;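 further: potency means the concentration at half of the fitted maximal effect; plate controls were basal doxycycline-induced cells for no effect and cells given 10 µM MG132 for full effect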
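Concentration-response series (up to 46 uM) were applied to TMD8 dual-reporter cells for 4 h at 37C with doxycycline. Green/red ratio, after filter-overlap correction, defined %Activity; red signal alone was normalised to basal cells and zero luminescence.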
D1 ag = agonists of human D1 dopamine receptor | P21728 | activation, % at 2 µM | AID 504660 | HEK293 T-REx D1 cells, calcium flux, agonist mode | 360,000 compounds, 1% hits; in the data active means activation above about 30%; further: 0% is about no effect
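Agonism was scored from calcium flux recorded over 180 s (1 read/s) after pintool compound addition, following a 10-cycle baseline. Cells were inducible force-coupled HEK293 TREx D1, plated overnight at 30 C and loaded with no-wash calcium dye.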
D3 ag = agonists of human D3 dopamine receptor. P35462. D3R DiscoveRx beta-arrestin cells, luminescence, 90 min. max activation, %. 410,000 compounds, 0.58% hits; in the data active means max activation above about 30%; further: 0% is about no effect
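Agonist-mode cell screen: cells plated at 1500/well and incubated overnight at 37 °C, then exposed to library compounds for 90 min at 37 °C. Detection reagent was added for 30–60 min at room temperature, and luminescence was read.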
* = called active by the depositor. Most compounds without a hit are left out; they make up all but 6% or so of the library.

`Cc1cc(F)ccc1NC(=O)c1c(C)oc2c1C1=NCCN1C=N2` gave D1 PAM -7.8, D1 antagonist -24.1, D1 ag 1.3 and D3 ag -10.8.
`CCOC(=O)c1cccc(NC(=O)CCCn2nc(C)c3c(C)n(-c4ccccc4)nc3c2=O)c1` gave D1 PAM -0.1, D1 antagonist 2.6, D1 ag 6.0 and D3 ag 1.5.
`Cc1nc2c(c(SCC(=O)Nc3ccccc3C(F)(F)F)n1)CCC2` gave D1 PAM -0.9, D1 antagonist -7.3, D1 ag 5.7 and D3 ag 17.8.
Cc1ccc(NC(=O)CSCc2cnn(-c3ccccc3)c2-n2cccc2)c(Cl)c1 was read as D1 PAM 0.6, D1 antagonist 20.2, D1 ag 0.2 and D3 ag 70.3*.
CCC(C)C(NC(=O)c1ccccc1)C(=O)Nc1ccc(S(=O)(=O)Nc2cc(C)nc(C)n2)cc1 (stereo not given) was read as D1 PAM -1.5, D1 antagonist -58.5*, DRD3 antagonist -26.9, BCR signal inh 0.1%, D1 ag 0.2 and D3 ag 0.3.
Cn1c(-c2ccc(Cl)nc2)nc2cc(Cl)ccc21 was read as D1 PAM -8.3, D1 antagonist -33.4*, DRD3 antagonist 17.3, BCR signal inh 0.4%, D1 ag 0.7 and D3 ag 0.6.
For Cc1[nH]c2ccccc2c1C(C#N)(C#N)C1C(=O)c2ccccc2C1=O the results were D1 PAM -8.0, D1 antagonist -25.4, DRD3 antagonist -88.8*, BCR signal inh inconclusive, D1 ag 6.1 and D3 ag -20.5.
For COc1cc(NC(=O)Nc2nnc([C@H]3C[C@H](O)[C@@H](CO)O3)s2)cc(OC)c1 the results were DRD3 antagonist 14.7 and D3 ag 6.6.
`COc1cccc(CN2CCN(Cc3cc(OC)c(OC)c(OC)c3)CC2)c1OC` gave D1 PAM -5.7, D1 antagonist -18.5, DRD3 antagonist -22.1, BCR signal inh inconclusive, D1 ag 5.5 and D3 ag -8.0.
For CCn1c(C)cc(/C=C2\SC(=O)N(CC(=O)Nc3ccc(C)c(C)c3)C2=O)c1C the results were D1 PAM -2.4, D1 antagonist -38.1*, DRD3 antagonist -21.2, BCR signal inh inconclusive, D1 ag 0.5 and D3 ag 2.5.
For CN1CCN(c2nc(-c3ccccc3)nc(-c3ccccc3)c2C#N)CC1 the results were D1 PAM -0.8, D1 antagonist 23.7, DRD3 antagonist -29.0, BCR signal inh inconclusive, D1 ag 2.1 and D3 ag -2.9.
`Cn1c(=O)c2c(nc(N3CCNCC3)n2Cc2cccc3ccccc23)n(C)c1=O` gave D1 PAM -4.3, D1 antagonist -9.8, DRD3 antagonist -68.8*, BCR signal inh -18.4%, D1 ag 4.0 and D3 ag -8.9.
`O=C(NCCN1CCC(n2c(=O)[nH]c3ccccc32)CC1)c1ccc(OC(F)(F)F)cc1` gave DRD3 antagonist -86.4* and D3 ag -11.8.
`COc1cc(CNCC(C)C)c(Br)cc1OCC(=O)NCc1ccccc1` gave D1 PAM -0.2, D1 antagonist -12.0, DRD3 antagonist -6.8, BCR signal inh 4.0%, D1 ag 6.6 and D3 ag -2.1.
`Cc1cccc(N2C(=O)N3[C@H](c4ccc(F)cc4)[C@@H]4C(=O)N(C5CCCCC5)C(=O)[C@@H]4[C@]3(Cc3ccc(Cl)cc3)C2=O)c1` gave D1 PAM 0.9, D1 antagonist -20.8, DRD3 antagonist -11.7, BCR signal inh 1.4%, D1 ag 3.4 and D3 ag -4.1.
Screening COc1ccc(-c2oc3ncn4nc(-c5ccccc5OC)nc4c3c2-c2ccc(OC)cc2)cc1 returned D1 PAM -2.4, D1 antagonist -1.9, D1 ag 1.6 and D3 ag -15.4.
COc1ccc(CN2CCCN(CC(=O)Nc3cc(C)ccc3C)S2(=O)=O)cc1 was read as D1 PAM -5.0, D1 antagonist -3.9, D1 ag 7.6 and D3 ag 2.8.
CC(CCN1CCN(CCO)CC1)c1ccccc1 (stereo not given) was read as D1 PAM 1.5, D1 antagonist 7.0, DRD3 antagonist 4.7, BCR signal inh 8.7%, D1 ag 4.8 and D3 ag -9.8.
For Cc1ccc(C(=O)NCC(=O)OC(C(=O)Nc2cc(C(F)(F)F)ccc2Cl)c2ccccc2)cc1 (stereo not given) the results were D1 PAM 0.8, D1 antagonist 10.9 and D1 ag 2.2.
`COc1ccc(C(=O)Nc2ccc(O)c3ccccc23)cc1` gave DRD3 antagonist -6.1 and D3 ag -16.0.
`COc1ccc(/C=N/NC(=O)c2ccc(-n3cnnn3)cc2)cc1` gave D1 PAM 12.1, D1 antagonist -64.6*, DRD3 antagonist 8.2, BCR signal inh inconclusive, D1 ag 1.0 and D3 ag 3.6.
Screening Cc1cc(C)nc(/N=C(\N)Nc2ccc(OCCC(C)C)cc2)n1 returned D1 PAM -5.8, D1 antagonist -45.0*, DRD3 antagonist 11.9, BCR signal inh 6.1%, D1 ag 86.4* and D3 ag 5.1.
O=C(CCCCCN1C(=O)c2cccc3cccc(c23)C1=O)NC1CCS(=O)(=O)C1 (stereo not given) was read as D1 PAM -2.7, D1 antagonist -31.1*, DRD3 antagonist 8.5, BCR signal inh -16.5%, D1 ag 1.0 and D3 ag -1.6.
CCCCCCCCCCOC(=O)Cn1c(COc2ccccc2C)[n+](C)c2ccccc21 was read as D1 PAM -4.5, D1 antagonist 4.5, DRD3 antagonist inconclusive, BCR signal inh -7.6%, D1 ag 76.2* and D3 ag -15.4.
For CC(C)(C)NC(=O)CCN(/N=C/c1ccccc1)C1=NS(=O)(=O)c2ccccc21 the results were D1 PAM 15.7, D1 antagonist -3.6, DRD3 antagonist 10.6, BCR signal inh -1.8%, D1 ag 2.0 and D3 ag -9.5.
Screening Cc1nc2c(c(=O)c3ccccc3n2C)c(=O)n1C1CCCCCC1 returned D1 PAM 0.3, D1 antagonist 9.1, DRD3 antagonist 1.4, BCR signal inh inconclusive, D1 ag 154.0* and D3 ag 3.7.
For CN1CCN(C(=O)C2CCCCC2)CC1 the results were D3 ag -7.3.
O=c1[nH][nH]c2c1[C@H](CCc1cccc(Cl)c1)O[C@H](CCc1ccccc1)C2 was read as DRD3 antagonist 20.2 and D3 ag 5.7.
For S=C(Nc1ccccc1Cl)NC1CCN(Cc2ccccc2)CC1 the results were D1 PAM -0.6, D1 antagonist 0.5, DRD3 antagonist -83.9*, BCR signal inh -13.4%, D1 ag 14.5 and D3 ag -6.8.
For O=C1COc2ccc(S(=O)(=O)Nc3ccc4c(c3)OCO4)cc2N1 the results were D1 PAM 1.2, D1 antagonist -31.7*, DRD3 antagonist 8.0, BCR signal inh -16.7%, D1 ag 5.8 and D3 ag -9.6.

Screens deposited in PubChem by National Center for Advancing Translational Sciences (NCATS).
